# High-throughput results from PubChem.
# UGM FP inh: blocks M. tuberculosis UGM enzyme; AID 504406; P9WIQ1; purified UGM, fluorescence polarization probe displacement; inhibition, % at 10 µM; actives 0.06% (n = 320,000); in the data active = inhibition above about 10%, passing the limit was not always enough
# Mtb bLac sens: beta-lactam sensitization of Mtb H37Rv; M. tuberculosis H37Rv growth with meropenem, percent inhibition; inhibition, % at 25 µM; actives 0.27% (n = 330,000); call rule not given here;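 also: growth measured after seven days incubation then overnight dye step; 0% = bacteria only wells and 100% = bacteria with antibiotic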
# Rv3671c inh: inhibits the M. tuberculosis serine protease Rv3671c; P9WHR9; inhibition, % at 5.96 µM; actives 0.048% (n = 320,000); AID 2606; in the data active = inhibition above about 38%;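 also: extracellular domain of Rv3671c used as enzyme; 0% = enzyme with DMSO and 100% = no enzyme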
# GDH-TPI counter-1: inhibits GDH-TPI coupling enzymes, artifact for Mtb FBA screen. GDH-TPI coupled enzyme counterscreen, NADH absorbance. inhibition, % at 4.8 µM. actives 1.2% (n = 360,000). AID 588335; in the data active = inhibition above about 30%;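 also: 0% = DMSO wells and 100% = wells lacking the enzyme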
# FBA Mtb inh: Mtb fructose-bisphosphate aldolase inhibition | P9WQA3 | actives 2.3% (n = 360,000) | purified M. tuberculosis FBA, fluorescence read-out | inhibition, % at 1 µM;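 also: 0% = vehicle and 100% = reference inhibitor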
# Target sequence (P9WQA3 whole entry, looked up): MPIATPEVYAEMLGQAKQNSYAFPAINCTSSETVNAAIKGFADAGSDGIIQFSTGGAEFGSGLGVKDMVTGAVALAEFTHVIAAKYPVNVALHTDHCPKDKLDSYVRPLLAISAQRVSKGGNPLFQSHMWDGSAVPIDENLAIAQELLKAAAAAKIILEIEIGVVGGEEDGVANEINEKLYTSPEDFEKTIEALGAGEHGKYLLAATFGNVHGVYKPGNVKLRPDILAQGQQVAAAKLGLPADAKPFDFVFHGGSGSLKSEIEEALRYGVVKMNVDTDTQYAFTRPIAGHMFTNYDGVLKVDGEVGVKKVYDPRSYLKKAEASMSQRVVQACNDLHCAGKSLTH
# Mtb FBA confirm: confirmation of M. tuberculosis fructose-bisphosphate aldolase inhibitors | shares compounds with FBA Mtb inh | inhibition, % at 1 µM | purified M. tuberculosis FBA, fluorescence read-out | actives 78% (n = 5,600) | AID 651616;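 also: 0% = vehicle wells and 100% = reference inhibitor wells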
# GDH-TPI counter-2: counter-screen for M. tuberculosis FBA inhibitors: GDH-TPI coupled enzyme inhibition; shares compounds with FBA Mtb inh; AID 652141; actives 81% (n = 5,600); inhibition, % at 1 µM; GDH-TPI coupled enzyme counterscreen, fluorescence; in the data active = inhibition above about 10%
# An asterisk follows results filed as active; · = no result shown; + = active, no number. This is a sample that favours compounds with a hit; in the whole collection about 3.5% have one here. Rule as the data show it, unless noted: active = inhibition above about 27%; inactive = the rest.
SMILES,UGM FP inh,Mtb bLac sens,Rv3671c inh,GDH-TPI counter-1,FBA Mtb inh,Mtb FBA confirm,GDH-TPI counter-2
Cc1ccc2c(c1)COc1c3ccc(C(=O)N[C@@H](C)CO)cc3nn1-2,-2,14,-9,21,34*,+,+
O=C(COC(=O)COc1ccccc1)Nc1cccc([N+](=O)[O-])c1,1,-1,0,3,0,·,·
COc1ccccc1CCC(=O)Nc1ccc2c(c1)c(=O)n(C)n2Cc1cccc(C(F)(F)F)c1,·,·,·,2,94*,+,197*
CCOC(=O)COc1c(OC)cc(Cl)cc1C1Nc2ccccc2C(=O)N1c1ccccc1 (stereo not given),-2,2,-3,6,39*,144*,118*
Cc1ccc(O)c(-c2cc3ccccc3[nH]2)c1,-3,1,5,16,52*,71*,45*
COc1cccc(C(=O)Oc2ccc3ccc(=O)oc3c2)c1,0,0,6,15,59*,154*,141*
O=[N+]([O-])c1cccc(NN=Nc2ccccc2)c1,-3,58,3,16,-1,·,·
CC(=O)NC(=S)Nc1ccc(NC(=S)NC(=O)/C=C/c2ccco2)cc1,1,0,-1,28,-2,·,·
Nc1nc2ccccc2cc1-c1cccs1,1,8,-9,1,69*,76*,62*
CCOC(=O)COc1ccc2c(c1)C(=O)CC1(CCCCC1)O2,0,100,2,24,53*,89*,77*
Cc1cc(N/C=C\c2nnnn2-c2ccccc2)no1,-2,2,-12,1,-3,·,·
CCc1ccc(-n2nc3cc(C)c(N)cc3n2)cc1,0,97,-4,5,56*,63*,69*
N#Cc1ccc(S(=O)(=O)N2CCN(Cc3cccs3)CC2)cc1,-3,-7,-2,6,-2,·,·
CC(C)CN(C(=O)COC(=O)C1=COCCO1)c1c(N)n(Cc2ccccc2)c(=O)[nH]c1=O,2,-8,0,-7,-1,·,·
Nc1nccnc1C(=O)OCc1nc2sc3c(c2c(=O)[nH]1)CCCC3,-1,-2,6,9,40*,+,+
CCCCn1nc2cc(C(=O)NCCc3ccc(C)cc3)ccc2c1OCC,3,6,2,1,22,·,·
CNc1ccc2ncc(-c3ccccc3NC(C)=O)n2n1,·,·,·,7,47*,0,-4
CC1CCC(NS(=O)(=O)c2ccc(N3CCCC3=O)cc2)CC1 (stereo not given),-2,-4,4,-3,4,·,·
COc1cc2c(N3CCOCC3)cc(O)c(CC(=O)Nc3ccccc3)c2cc1OC,-2,-4,-1,3,31*,6,-4
CN(c1ccccc1)S(=O)(=O)c1cccc(NC(=O)CN2C(=O)NC3(CCCCC3)C2=O)c1,-1,0,-2,6,38*,88*,52*
Cc1cccc(CSc2nnc(CCNC(=O)OC(C)(C)C)o2)c1,3,-3,-6,-7,1,·,·
Cc1cc2c(c(=O)n1CCc1ccccc1)C(c1ccco1)C(C#N)=C(N)O2 (stereo not given),2,2,2,6,40*,2,-3
C/C=C1\C(OC2OC(CO)C(O)C(O)C2O)OC=C(C(=O)OC)C1CC(=O)OCC1C(C)C(OC(=O)CC2C(C(=O)OC)=COC(OC3OC(CO)C(O)C(O)C3O)/C2=C\C)CC1C(CO)CO (stereo not given),-1,2,4,2,3,·,·
CCOc1ccccc1/C=C/C(=O)NCC(=O)N1CCC(N(C)C2CCCCC2C)CC1 (stereo not given),0,7,6,-8,8,·,·
CC1=C(C(=O)Nc2ccccn2)C(c2cn(C)nc2C)C2=C(CCCC2=O)N1 (stereo not given),-2,2,0,14,37*,+,171*
SMILES,UGM FP inh,Mtb bLac sens,Rv3671c inh,GDH-TPI counter-1,FBA Mtb inh,Mtb FBA confirm,GDH-TPI counter-2
O=C(OCC(=O)N(CCc1ccccc1)Cc1ccccc1)c1ccccc1NCCO,-1,4,8,-8,66*,164*,106*
O=C(NCc1ccccc1CN1CCOCC1)c1ccc(-n2cccn2)cc1,1,0,-2,10,4,·,·
O=C(C1CCN(S(=O)(=O)c2cccs2)CC1)N(c1ccccn1)C1CCCCC1,1,0,3,-7,0,·,·
COc1cc(CC(=O)OCC(=O)c2c[nH]c3ccccc23)cc(OC)c1OC,0,-5,2,4,0,·,·
NC1=NN=C(N2N=C(c3ccc(Br)cc3)CC2(O)C(F)(F)F)n2ncnc2C1 (stereo not given),3,6,-5,5,56*,-1,-2
Cc1cc(-c2ccccc2)c(C#N)c(N)n1,0,3,1,5,18,·,·
CCN(CC(=O)Nc1c(F)cccc1F)C(=O)Cc1csc(-c2ccc(OC)c(OC)c2)n1,0,-2,7,-6,44*,68*,56*
CCN(CC)CCNC(=O)c1cc2c(-c3cccc(OC)c3)nn(C)c2s1,3,-1,-12,23,60*,173*,129*
CCN(CC(=O)NCc1ccc(F)cc1)C(=O)/C=C/c1cc(OC)ccc1OC,·,·,·,16,45*,+,194*
COc1ccc(-c2cc(=O)c(C(=O)c3ccc(C)cc3)n[nH]2)cc1,1,-4,-6,1,0,·,·
CC(C)OCCCNC(=O)c1c(N)n(/N=C/c2cccs2)c2nc3ccccc3nc12,-1,9,-3,20,9,·,·
COc1cc2c(cc1O)C[C@H]1NCCc3cc4c(c-2c31)OCO4,1,53,-1,18,30*,108*,89*
CC(Oc1c(Cl)cccc1Cl)C1=NCCN1 (stereo not given),-2,-3,2,·,·,·,·
CCOC(=O)c1cc(-c2ccc(F)cc2)nc2c1c(=O)[nH]c(=O)n2Cc1ccccc1,2,1,0,4,3,·,·
CCN(c1cccc(C)c1)S(=O)(=O)c1ccc2c(c1)oc(=O)n2C,-1,-1,1,2,79*,49*,46*
COc1ccc(Nc2nc(C)nc3c2nnn3Cc2ccccc2Cl)c(OC)c1,0,-1,-4,2,1,·,·
CC(C)N(C(=O)[C@H]1C[C@H](CC(=O)NCCc2ccccn2)C(=O)N2CCc3c([nH]c4cc(-c5ccco5)ccc34)[C@]12C)C(C)C,·,·,·,3,22,·,·
CCOc1cc(C2Nc3ccccc3C(=O)N2c2ccccc2)c(Br)cc1OCC(=O)O (stereo not given),0,-6,2,9,39*,105*,84*
